PubChem BioAssay (Tox21)
Calls of active or inactive are those of the source. The call rests on the fitted dose curve; in most records, active means well fitted activation curve with a large enough effect in the repeat runs; inconclusive means weak or mixed curves; inactive means flat fitted curve, though single readings scatter.

molecular target: KiSS-1 receptor (Homo sapiens) (UniProt Q969F8); experiment: Human kisspeptin (KISS1R) small molecule agonists, calcium flux assay in KISS1R-HEK293 cells (AID 1920064); details: KISS1R-HEK293, calcium flux fluorescence, agonist; series mostly up to 76.8 µM; activation: at the top concentration
Sequence (Q969F8 whole entry, looked up): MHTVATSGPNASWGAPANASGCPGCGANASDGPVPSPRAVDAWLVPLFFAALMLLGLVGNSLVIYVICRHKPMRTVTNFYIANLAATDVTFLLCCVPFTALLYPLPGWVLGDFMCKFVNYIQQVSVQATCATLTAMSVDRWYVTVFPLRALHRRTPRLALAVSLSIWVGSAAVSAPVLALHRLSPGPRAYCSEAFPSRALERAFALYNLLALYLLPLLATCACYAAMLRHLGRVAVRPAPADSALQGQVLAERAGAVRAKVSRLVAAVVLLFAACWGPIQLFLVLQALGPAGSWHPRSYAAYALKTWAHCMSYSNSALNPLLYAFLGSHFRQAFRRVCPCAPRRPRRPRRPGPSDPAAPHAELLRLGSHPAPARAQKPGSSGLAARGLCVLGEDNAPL
From the text: National Center for Advancing Translational Sciences [NCATS]
Division of Preclinical Innovation [DPI]
U.S. Environmental Protection Agency [EPA]
National Institutes of Environmental Health Sciences [NIEHS]
National Toxicology Program [NTP]
U.S. Food and Drug Administration [FDA]
Kisspeptin and its receptor KISS1R play key roles in mammalian reproduction due to their involvement in the onset of puberty and control of the hypothalamic-pituitary-gonadal axis such as regulates GnRH release from the hypothalamus. The kisspeptin/KISS1R system also plays a direct role in peripheral organs (including the ovary, testis, uterus, and placenta) and is implicated in reproductive diseases such as miscarriage and polycystic ovary syndrome (PCOS). Abnormal KISS1R activity is associated with abnormal puberty, infertility, endometriosis, and hormone-dependent tumors. The KISS1 receptor (KISS1R, also called GPR54), a G-protein-coupled receptor (GPCR), acts (through phospholipase C) to increase intracellular inositol trisphosphate and then release intracellular calcium stores. Cell-based KISS1R-HEK293 assay is using HEK293 cells that have been genetically engineered to express the human KISS1R, which activity can be measured by calcium signaling. A compound/drug can activate (agonist) KISS1R that can be monitored by levels of intracellular calcium.
KISS1R-HEK293 cells developed by Codex Corp contain human KISS1R gene, which was stably integrated into HEK 293 cells. The compound activation can be detected by fluorescence intensity via calcium flux assay. This cell line has been used to screen the Tox21 10K compound library to identify agonists of KISS1R.
KISS1R-Hek293 cells were dispensed at 1500 cells/4uL/well in 1536-well black wall/clear bottom plates using a multidrop dispenser. After the assay plates were incubated at a 37 C/5% CO2 incubator for 18 hours, 4 microL of Calcium Dye Solution was added to each well. The plates were incubated at 37 C for 1 hour. And then 23 nL of compounds dissolved in DMSO, positive controls, or DMSO only was transferred to the assay plate by a pin tool station. The fluorescence intensity in the plates was measured using FDSS 7000EX kinetic plate reader with a filter set of Ex/Em=480/540 for 3 min at 1 sec intervals. Each test compound was measured at 15 concentrations and in triplicates.
On the % scale 0 is the no-effect control and ±100 the full control effect.

SMILES	activation
CC/C=C\CCOC(C)=O	-1.06% (inactive)
Cc1c(C2(c3cc(Br)c(O)c(Br)c3C)OS(=O)(=O)c3ccccc32)cc(Br)c(O)c1Br	0.129% (inactive)
Cc1ccsc1/C=C/C1=NCCCN1C	2.16% [at 35.3 µM] (inactive)
CC1=NC(C)OC1C (stereo not given)	0.265% (inactive)
CCN(CC)C(=O)N1CCN(C)CC1	-0.925% [at 35.3 µM] (inactive)
CC1(C)C(=O)N(CO)C(=O)N1CO	1% (inactive)
Nc1ccc2cc(S(=O)(=O)O)ccc2c1	-0.734% (inactive)
Cc1c(N)cccc1[N+](=O)[O-]	-2.7% (inactive)
CC(C)C[C@H](NC(=O)OCC1c2ccccc2-c2ccccc21)C(=O)O	-1.04% (inactive)
C=CCSSCCC	-1.78% (inactive)
[O-][n+]1cccc(CO)c1	-0.432% [at 35.3 µM] (inactive)
COC(=O)N/N=C/c1c[n+]([O-])c2ccccc2[n+]1[O-]	0% [at 35.3 µM] (inactive)
CC(C)[C@H](N)C(=O)OCCOCn1cnc2c(=O)[nH]c(N)nc21	-0.99% [at 35.3 µM] (inactive)
CCOC(=O)/C=C/C(=O)O	2.23% (inactive)
Oc1cccc(O)c1O	-2.67% (inactive)
CCCCCCCC/C=C\CCCCCCCC(=O)OC[C@@H](O)[C@H]1OC[C@H](O)[C@H]1O	1.85% (inactive)
CC(C)(C)NSc1nc2ccccc2s1	-0.997% (inactive)
CCCCCCC(=O)OCC	-1.1% (inactive)
Cc1cc2c(OCC(CNC(C)(C)C)OC(=O)c3ccccc3)cccc2[nH]1 (stereo not given)	-0.26% [at 35.3 µM] (inactive)
CCCCCCCCCCCCCOP(=O)(O)O	-0.327% (inactive)

SMILES	activation
Cc1c(N)cccc1Cl	-2.53% (inactive)
COC(=O)C(C)(C)C	0.266% (inactive)
COc1cc(C(=O)NC2CCCNC2)cc(OC)c1OC (stereo not given)	-0.692% [at 35.3 µM] (inactive)
CN(C)CCc1c[nH]c2ccc(C[C@H]3COC(=O)N3)cc12	0.552% [at 35.3 µM] (inactive)
CC(C)CC(C)CC(C)CC(C)COC(=O)c1ccccc1C(=O)OCC(C)CC(C)CC(C)CC(C)C (stereo not given)	-1.83% (inactive)
Cc1nccn1CC1CCc2c(c3ccccc3n2C)C1=O (stereo not given)	-1.98% [at 35.3 µM] (inactive)
O=C1OCCN1/N=C/c1ccc([N+](=O)[O-])o1	-0.278% [at 35.3 µM] (inactive)
C=CC(C)(CCC=C(C)C)OC(=O)c1ccccc1 (stereo not given)	-1.73% (inactive)
CCCCOC(=O)C(C)Oc1ccc(Oc2ccc(C(F)(F)F)cn2)cc1 (stereo not given)	1% (inactive)
CCCCN(C)C	24.4% (inactive)
Cc1cc(OI)c(C(C)C)cc1-c1cc(C(C)C)c(OI)cc1C	2.94% [at 35.3 µM] (inactive)
C=C(C)CCCC(C)CCO (stereo not given)	0.15% (inactive)
O=C(O)CCC(=O)c1ccc(-c2ccccc2)cc1	0.292% [at 35.3 µM] (inactive)
O=c1[nH]cccc1O	0.367% (inactive)
Cc1cccc2sc(N)nc12	0.605% (inactive)
Nc1cccc(S(=O)(=O)c2cccc(N)c2)c1	-1% (inactive)
O=C(O)CP(=O)(O)O	-0.015% [at 35.3 µM] (inactive)
N#Cc1cscn1	-0.109% (inactive)
CC(C)(O)c1ccccc1	0.515% (inactive)
CN(C)CCCCl	-3.45% (inactive)
